# Screening data from PubChem.
# An excerpt weighted towards active compounds, which were near 3.1% of everything screened.
# E coli Lon inh – E. coli protease La inhibition | purified E. coli Lon protease, fluorescence polarization | inhibition, % at 7.94 µM | hit rate 0.42% among 360,000 | P0A9M0; in the data active means inhibition above about 13%, passing the limit was not always enough;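 further: 0% = enzyme with probe and DMSO and 100% = no enzyme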
# PAFAH2 FP inh – inhibitors of human PAFAH2; Q99487; inhibition, % at 3.39 µM; hit rate 0.99% among 340,000; recombinant PAFAH2, FP-rhodamine activity probe, fluorescence polarization;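 active means inhibition above the mean over all tested compounds plus 3 SD, cut at about 30% in these data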;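 further: inhibitors block probe labeling of enzyme so polarization drops; 0% = enzyme with DMSO and 100% = wells lacking PAFAH2 protein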
# pPAFAH inh – pPAFAH (human) enzyme inhibition | hit rate 1.5% among 330,000 | Q13093 | inhibition, % at 3.39 µM | recombinant pPAFAH, FP-rhodamine probe fluorescence polarization;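 active means inhibition above the mean inhibition across the screen plus 3 SD, cut at about 25% in these data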;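 further: inhibitors block binding of the rhodamine activity-based probe so polarization drops; 0% = enzyme with DMSO and 100% = wells lacking pPAFAH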
# PAFAH1B2 inh – blocks human PAF acetylhydrolase 1b catalytic subunit 2; P68402; recombinant PAFAH1B2, FP-rhodamine activity probe, fluorescence polarization; inhibition, % at 3.39 µM; hit rate 1.2% among 340,000; AID 492953;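 active means inhibition above the mean of all tested compounds plus 3 SD, cut at about 24% in these data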;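 further: 0% = enzyme with DMSO and 100% = wells lacking PAFAH1B2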
# Target sequence (P68402 whole entry, looked up): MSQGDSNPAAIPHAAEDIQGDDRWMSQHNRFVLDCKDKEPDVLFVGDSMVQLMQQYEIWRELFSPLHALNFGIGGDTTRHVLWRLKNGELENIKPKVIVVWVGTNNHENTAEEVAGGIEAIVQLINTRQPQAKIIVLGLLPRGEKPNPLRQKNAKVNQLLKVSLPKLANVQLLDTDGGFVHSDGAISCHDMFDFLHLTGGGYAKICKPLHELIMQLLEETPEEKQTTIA
# Rin1 Abl inh – inhibitors of human Rin1-Abl protein interaction; P00519+Q13671; TR-FRET Rin1/Abl binding, biochemical; inhibition, % at 7.35 µM; hit rate 0.4% among 360,000; in the data active means inhibition above about 5%, passing the limit was not always enough
# PAFAH1B3 FP inh – inhibitors of human PAFAH1B3 | Q15102 | recombinant PAFAH1B3, FP-rhodamine probe, fluorescence polarization | inhibition, % at 3.39 µM | hit rate 0.28% among 340,000 | AID 492972;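 active means inhibition above the screen-wide average of all tested compounds plus 3 SD, cut at about 25% in these data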;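 further: 0% = enzyme with DMSO only and 100% = wells lacking PAFAH1B3 protein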
# Target sequence (Q15102 whole entry, looked up): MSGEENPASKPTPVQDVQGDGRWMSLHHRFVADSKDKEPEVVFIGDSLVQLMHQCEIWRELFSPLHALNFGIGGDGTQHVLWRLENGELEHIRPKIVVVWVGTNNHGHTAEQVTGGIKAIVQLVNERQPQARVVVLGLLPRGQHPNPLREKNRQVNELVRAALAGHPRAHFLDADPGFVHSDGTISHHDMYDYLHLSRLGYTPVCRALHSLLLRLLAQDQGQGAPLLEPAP
# Starred values were filed as active, the others as inactive; · = no result given.
SMILES,E coli Lon inh,PAFAH2 FP inh,pPAFAH inh,PAFAH1B2 inh,Rin1 Abl inh,PAFAH1B3 FP inh
CC1(C)Cc2c(sc3[nH]c(=S)n(Cc4ccco4)c(=O)c23)CO1,-8,19,3,6,-14,14
COc1ccc(CCNC(=O)c2ccc(=O)[nH]c2)cc1,1,3,0,3,2,1
O=C(NCCc1ccc(O)cc1)c1ccc(Cl)cc1,-6,0,0,5,0,7
O=C(O)COc1ccccc1/C=N/NC(=O)CSc1nnc(SCc2ccc(Cl)cc2)s1,-5,6,27*,43*,-1,4
O=C(CCNS(=O)(=O)c1ccccc1)OCc1ccc([N+](=O)[O-])cc1,-1,·,·,·,2,·
CCOC(=O)c1ccc(N2CCN(c3ccc(F)cc3)CC2)c(NC(=O)Nc2cccc(OC)c2)c1,1,-21,29*,-3,0,-17
O=C(O)[C@@H]1CCCN1S(=O)(=O)c1cccc2cccnc12,5,0,7,6,7,8
Cc1ccc(CNC(=O)C2CCCN2C(=O)Nc2ccccc2)cc1 (stereo unspecified),-3,1,4,7,2,7
Cc1ccc(S(C)(=O)=N/C=C2\C(=O)c3sccc3N(C)S2(=O)=O)cc1 (stereo unspecified),0,-3,-2,5,-5,-2
Cc1onc(-c2ccccc2)c1C(=O)Nc1sc2c(c1C#N)CCC2,-4,17,27*,1,-1,9
Cc1ccc(-c2nnc(N3CCOCC3)c3ccccc23)cc1S(N)(=O)=O,15,2,-10,5,0,7
O=C(OCc1ccc(Cl)c(Cl)c1)c1ccc[nH]1,0,47*,-2,5,2,4
Cc1ccccc1NC(=O)COC(=O)C1C2CC3OC(=O)C1C3C2 (stereo unspecified),-1,11,1,6,4,-7
COCCNc1nc(-c2ccc(OC)cc2C)c2sc(-c3ccccc3)cc2n1,-12,·,·,·,-11,·
Cc1ccc(CC(=O)OCC(=O)NC2CCCC(C)C2C)cc1C (stereo unspecified),-1,39*,29*,4,0,10
Cc1ccc([N+](=O)[O-])cc1NC(=O)Cc1cccs1,-6,1,27*,-2,-2,2
CCOC(=O)NC(=O)CSc1nc(-c2ccc(C)c(C)c2)cn1-c1ccccc1,-9,3,32*,3,-2,0
O=C(Oc1ccc(N(C(=O)c2ccncc2)S(=O)(=O)c2ccc(Cl)cc2)cc1)c1ccncc1,-1,-4,7,29*,2,8
CN(C)c1ccc(C(C(=O)NCC2CCCO2)N(C(=O)c2snc(C(N)=O)c2N)c2ccc3c(c2)OCO3)cc1 (stereo unspecified),-12,-6,3,6,0,0
COC(=O)CSc1nc(COc2ccccc2)nc2ccccc12,-8,-1,6,1,1,7
Cc1ccc(SCC(=O)OCC(=O)N(C)C2CCS(=O)(=O)C2)cc1C (stereo unspecified),-6,-11,25*,4,1,7
CC(=O)Nc1ccc(S(=O)(=O)NC2(C(F)(F)F)NC(=O)N(CC(C)C)C2=O)cc1 (stereo unspecified),-4,4,4,7,4,7
C[C@H](CO)N1C[C@H](C)[C@@H](CN(C)C(=O)Nc2ccc(C(F)(F)F)cc2)Oc2c(NC(=O)Cc3ccccc3)cccc2C1=O,-2,4,-3,-3,4,13
CC(C)(C)c1ccc(C(=O)NN2C(=O)CSC2=S)cc1,-5,-11,8,25*,-2,-2
COc1ccc(Cl)cc1NC(=O)CN1CCC(n2nnc3ccccc32)CC1,-3,-5,25*,1,3,4
SMILES,E coli Lon inh,PAFAH2 FP inh,pPAFAH inh,PAFAH1B2 inh,Rin1 Abl inh,PAFAH1B3 FP inh
COc1cccc(NC(=O)Nc2cc(C(=O)O)ccc2N2CC3CC(C2)c2cccc(=O)n2C3)c1 (stereo unspecified),0,8,34*,7,0,8
CCOc1cc2c3c(c1)C(C)=CC(C)(C)N3C(=O)C2=O,-6,1,3,6,-6,9
Cc1ccc(-c2cnc(C3CC3)o2)cc1S(=O)(=O)Nc1ccccc1,2,12,31*,-4,2,1
Cc1cccc(C)c1NC(=O)C1c2ccccc2OCC(=O)N1C1CC1 (stereo unspecified),6,·,·,·,·,·
O=C(COC(=O)Cc1ccsc1)Nc1ccc(Cl)cn1,-9,3,28*,2,-4,5
C[C@H](OC(=O)N1CCN(C(c2ccccc2)c2ccccc2)CC1)[C@@H]1O[C@@]2(C)CCC[C@H]1O2,3,0,11,-1,3,0
O=C(CSc1nncs1)NNC(=O)c1ccco1,4,3,-3,0,4,4
C[C@@H]1CN([C@H](C)CO)C(=O)c2cc(NC(=O)Cc3ccccc3)ccc2O[C@H]1CN(C)Cc1ccc(Oc2ccccc2)cc1,-1,4,25*,0,-2,-3
O=C(CN(Cc1ccco1)Cc1cccs1)N1CCN(S(=O)(=O)c2cccc(F)c2)CC1,-9,0,3,26*,6,4
O=Nc1c(O)[nH]c2ccc(Cl)c(Cl)c12,2,31*,·,28*,0,43*
COc1ccc(C(=O)N2CCCCC2)cc1S(=O)(=O)Nc1ccccc1,-1,2,33*,1,-1,9
C[C@H](OC(=O)NCc1ccc(C(F)(F)F)cc1)[C@@H]1O[C@@]2(C)CCC[C@@H]1O2,-7,0,-2,25*,2,-1
CN(C(=O)c1ccc(NC(=O)Cc2cccc(NC(=O)C3CCCN(C(=O)CCc4ccccc4)C3)c2)cc1)C1CC1 (stereo unspecified),-10,1,·,3,-3,3
Cc1ccc(N2C(=O)N3[C@H](c4ccc(F)cc4)[C@@H]4C(=O)N(C5CCCCC5)C(=O)[C@@H]4[C@]3(C)C2=O)cc1,12,-4,1,2,3,7
COCCNc1ncnc2c1ncn2[C@H]1CN(Cc2ccc(F)cc2)C[C@@H](CO)O1,-9,·,·,·,1,·
O=c1c2ccccc2sn1-c1ccccc1,17,16,2,-2,0,4
O=C1OC[C@@H]2CCCN2C(=O)[C@@H](CC(=O)N(CCO)Cc2ccccc2)C/C=C\C[C@H]1Cc1ccc(F)cc1,-3,12,9,34*,3,5
COc1cccc(C2CC(=O)Nc3cc4c(cc32)CCC4)c1 (stereo unspecified),-13,-1,32*,0,1,4
